# Results filed as inconclusive are left out. Active and inactive are the calls of the source. Calls come from the whole dose curve; as a rule, active = well fitted cell-killing curve with a large enough effect in the repeat runs; inconclusive = weak or mixed curves, or effect the other way; inactive = flat fitted curve, though single readings scatter.
# Experiment: qHTS RealTime-Glo MT Cell Viability Assay in HEK293 cells - 8 hour (AID 1224887); note: nearly all actives have a fitted effect of over 50% in size; for activity change, negative = cytotoxicity: top concentration of the series differs between compounds
# Conditions: RealTime-Glo luminescence; series mostly up to 76.8 µM; activity change, negative = cytotoxicity: at the top concentration
# Source text: U.S. Tox21 Program National Center for Advancing Translational Sciences [NCATS] NIH Chemical Genomics Center [NCGC] U.S. Environmental Protection Agency [EPA] National Institutes of Environmental Health Sciences [NIEHS] National Toxicology Program [NTP] U.S. Food and Drug Administration [FDA] Tox21 Assay Overview: Measure of cell viability is critical in the cell-base assay. Analysis of cell viability is necessary for the characterization of cell responses to cytotoxic drugs and environmental stress. A RealTime-Glo MT Cell Viability Assay to monitor cell viability in real time of continues cell culture during 40 hours of compound treatment was used to screen Tox21 10K library compounds in Hek293 cells. The RealTime-Glo MT Cell Viability Assay is a nonlytic, homogeneous, bioluminescent method to measure cell viability in real time using a simple, plate-based method. The assay involves adding NanoLuc luciferase and a cell-permeant prosubstrate to cells in culture. Viable cells reduce the proprietary prosubstrate to generate a substrate for NanoLuc luciferase. This substrate diffuses from cells into the surrounding culture medium, where it is rapidly used by the NanoLuc Enzyme to produce a luminescent signal. The signal correlates with the number of viable cells, making the assay well suited for cytotoxicity studies.
# Tox21 Assay Protocol Summary: The mixture of Hek293 cell suspension and reagents were dispensed at 600cells/6 ul/well in 1536-well tissue culture treated black solid bottom plates using a Multidrop dispenser. After the assay plates were incubated at a 37 C/5% CO2 incubator for 5 hours, 23 nL of compounds dissolved in DMSO, positive and negative controls was transferred to the assay plate by a pintool work station. The plates were incubated at 37 C for 40 hours. The luminescence intensity were measured at 0h, 8h, 16h, 24h, 32h and 40h time points using ViewLux plate reader during compound treatment.
# % is set by controls: 0 for no effect and ±100 for the full control effect; potency is the fitted concentration of half-maximal effect.
Compound,"activity change, negative = cytotoxicity",Potency
N[C@@H](CSSC[C@H](N)C(=O)O)C(=O)O,16.3% [at 0.29 µM] (inactive),–
CCN1CCN(c2cc(-c3ccc(F)cc3)c3c(n2)CCCCCC3)CC1,3.49% [at 15.8 µM] (inactive),–
CO[Si](CCC1CCC2OC2C1)(OC)OC (stereo not given),9.59% (inactive),–
CC1=C(/C=C/C(C)=C/C=C/C(C)=C\C=O)C(C)(C)CCC1,-14.3% (inactive),–
Clc1nc2ccccc2s1,-7.94% (inactive),–
O=C=NCc1cccc(CN=C=O)c1,1.79% [at 15.8 µM] (inactive),–
CCCCCCCC/C=C/CCCOC(C)=O,19.6% (inactive),–
CO[Si](CCCNCCNCCN)(OC)OC,-0.165% (inactive),–
O=C1Nc2ccc(Cl)cc2[C@@](C#CC2CC2)(C(F)(F)F)O1,–,23.9 µM (active)
O=S(=O)(O)CCCN1CCOCC1,8.54% (inactive),–
Cc1ccc2ccc3cccc4ccc1c2c34,-27.6% (inactive),–
O=C1c2c(O)ccc([N+](=O)[O-])c2C(=O)c2c([N+](=O)[O-])ccc(O)c21,–,7.69 µM (active)
CC(C)=CC1CC(C)CCO1 (stereo not given),3.84% (inactive),–
Cc1cc(C)c(C=O)c(C)c1,16.1% (inactive),–
CCC(C)(C)c1cc(O)c(C(C)(C)CC)cc1O,–,21.9 µM (active)
CC1(C)COCN1,-0.079% (inactive),–
CCCSS/C(CCO)=C(\C)N(C=O)Cc1cnc(C)nc1N,-19.9% [at 35.3 µM] (inactive),–
c1ccc2c(c1)CCC2,5.64% (inactive),–
CCCCCCCC/C=C\CCCCCCCC(=O)OCCOC(=O)CCCCCCC/C=C\CCCCCCCC,–,20.2 µM (active)
CCC1CCCCC1,-3.98% (inactive),–

Compound,"activity change, negative = cytotoxicity",Potency
CC1CNCC(C)O1 (stereo not given),9.19% (inactive),–
CC(C)=C1CC[C@@H](C)CC1=O,5.33% (inactive),–
CCCCCCCC(OC)OC,6.8% [at 35.3 µM] (inactive),–
CCCCCCCOC(=O)c1ccc(O)cc1,–,21.9 µM (active)
C=C(C)CCCC,3.32% (inactive),–
CC1=CP(=O)(c2ccccc2)CC1 (stereo not given),3.83% (inactive),–
CC(C)(C)c1n[nH]c(=O)n(N)c1=O,-1.03% (inactive),–
C/C=C/c1ccc(OC)c(OC)c1,-17.2% (inactive),–
CCOCOCC,3.21% (inactive),–
CC(C)c1cccc(C(C)C)c1N1C(=O)c2ccc(O)cc2C1=O,-24.7% (inactive),–
CN(C)c1ccc(N=NS(=O)(=O)O)cc1,–,34.5 µM (active)
C(=C/c1ccccc1)/c1ccccc1,-21.5% (inactive),–
CC(C)(C)CC(C)(C)c1ccccc1O,–,34.9 µM (active)
CN(C)c1ccc(N=Nc2ccccc2C(=O)O)cc1,-11.8% (inactive),–
CCN(CC)CCSC(=O)C(c1ccccc1)c1ccccc1,-16.3% [at 35.3 µM] (inactive),–
Cc1occc1SSc1ccoc1C,-16.8% (inactive),–
CC(=O)Nc1ccc(O)cc1,–,inactive
O=C(O)CC(=O)O,0.508% (inactive),–
O=C(O)CCCCCCC(=O)O,13.3% (inactive),–
O=c1cccc[nH]1,5.88% (inactive),–

# Reference: PubChem BioAssay (Tox21)
